We go through 26 molecules from PubChem BioAssay (Tox21).

Molecules are shown by their SMILES. Where “and” joins values, the source holds several entries; their conditions need not be identical. Equal entries are not always repeated. Unmarked numbers belong to inactive results. Calls of active or inactive are those of the source. Unless noted, the call rests on the fitted dose curve; in most records, active means well fitted curve in the direction sought with a large enough effect in the repeat runs; inconclusive means weak or mixed curves; inactive means no such curve, though single readings can be large; an effect the other way counts as inactive or inconclusive.

The nature of assay [1]: qHTS assay to identify small molecule antagonists of the thyroid receptor (TR) signaling pathway - cell viability counter screen (AID 743064). Further: nearly all actives have a fitted effect of over 50% in size. Further: potency means the concentration at half of the fitted maximal effect. Put shortly:
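Same-well viability check: GH3.TRE-Luc cells stimulated with 1 nM T3 alongside test compound for 23.5 h, followed by CellTiter-Fluor fluorescence.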
(Quantitative high-throughput screening tests each substance at several concentrations.)

Assay [2] in a line: qHTS assay to identify small molecule antagonists of the thyroid receptor (TR) signaling pathway (AID 743065). Further: nearly all actives have a fitted effect of over 55% in size. Further: potency means the concentration at half of the fitted maximal effect. Put shortly:
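Antagonism measured as loss of luciferase signal in GH3 cells stably carrying a TRE-luciferase reporter, co-treated with compound and T3 (1 nM final) for 23.5 h at 37 C. Viability was read in the same well by CellTiter-Fluor.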

A short description of assay [3]: qHTS assay to identify small molecule antagonists of the estrogen receptor alpha (ER-alpha) signaling pathway - cell viability counter screen (AID 743074; calls by dose curve;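 further: HEK293 cells carrying ER-alpha-UAS-bla reporter stimulated with 17beta-estradiol; nearly all actives have a fitted effect of over 45% in size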).
For the next assay, the target named is Aromatase (Homo sapiens) (UniProt P11511). Description: qHTS assay to identify aromatase inhibitors (AID 743083). Further: nearly all actives have a fitted effect of over 55% in size. Further: potency means the concentration at half of the fitted maximal effect.
Assay [4] relates to thyroid hormone receptor (rat, GH3 cells). In words: qHTS assay to identify small molecule agonists of the thyroid receptor (TR) signaling pathway (AID 743066; calls by dose curve).
A short description of assay [5]: qHTS assay to identify small molecule antagonists of the estrogen receptor alpha (ER-alpha) signaling pathway using the BG1 cell line - cell viability counter screen (AID 743081).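 Further: compound given together with 17beta-estradiol as the ER stimulus; nearly all actives have a fitted effect of over 45% in size.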 Further: potency means the concentration at half of the fitted maximal effect.
For assay [6], the target named is Estrogen receptor (Homo sapiens) (UniProt P03372). In words: qHTS assay to identify small molecule antagonists of the estrogen receptor alpha (ER-alpha) signaling pathway (AID 743069; active means well fitted curve in the direction sought with a large enough effect in the signal ratio in the repeat runs, not every such curve was filed as active; inconclusive means weak or mixed curves, or effect the other way; inactive means no such curve, though single readings can be large or run the other way; the % refers to the signal ratio; further: potency means the concentration at half of the fitted maximal effect). A digest of the protocol:
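ER-alpha-UAS-bla GripTite HEK293 line; 2% charcoal-stripped FBS overnight; plated, 4 hr 37C/5% CO2; cpd in DMSO + 17beta-estradiol, 18 hr 37C; LiveBLAzer B/G FRET substrate 2 hr RT; fluorescence intensity.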

Assay [7] has the same target. Description: qHTS assay to identify small molecule agonists of the estrogen receptor alpha (ER-alpha) signaling pathway (AID 743075; calls by dose curve;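 further: HEK293 GripTite cells with ER-alpha and UAS-driven beta-lactamase reporter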; further: potency means the concentration at half of the fitted maximal effect).
Assay [8] has the same target. Description: qHTS assay to identify small molecule agonists of the estrogen receptor alpha (ER-alpha) signaling pathway using the BG1 cell line (AID 743079). Further: nearly all actives have a fitted effect of over 20% in size. Further: potency means the concentration at half of the fitted maximal effect.
Assay [9] in a line: qHTS assay to identify small molecule antagonists of the estrogen receptor alpha (ER-alpha) signaling pathway using the BG1 cell line (AID 743080; calls by dose curve;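 further: BG1 cells stimulated with 17beta-estradiol alongside compound; series mostly up to about 70 µM; nearly all actives have a fitted effect of over 25% in size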). Put shortly: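 Luciferase inhibition measured with ONE-Glo after 30 min at RT in BG1Luc4E2 cells given test compounds and 17beta-estradiol for 21.5 h at 37 C; CellTiter-Fluor viability read in the same wells beforehand.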

Chain of Aromatase (Homo sapiens) (P11511 whole entry, looked up): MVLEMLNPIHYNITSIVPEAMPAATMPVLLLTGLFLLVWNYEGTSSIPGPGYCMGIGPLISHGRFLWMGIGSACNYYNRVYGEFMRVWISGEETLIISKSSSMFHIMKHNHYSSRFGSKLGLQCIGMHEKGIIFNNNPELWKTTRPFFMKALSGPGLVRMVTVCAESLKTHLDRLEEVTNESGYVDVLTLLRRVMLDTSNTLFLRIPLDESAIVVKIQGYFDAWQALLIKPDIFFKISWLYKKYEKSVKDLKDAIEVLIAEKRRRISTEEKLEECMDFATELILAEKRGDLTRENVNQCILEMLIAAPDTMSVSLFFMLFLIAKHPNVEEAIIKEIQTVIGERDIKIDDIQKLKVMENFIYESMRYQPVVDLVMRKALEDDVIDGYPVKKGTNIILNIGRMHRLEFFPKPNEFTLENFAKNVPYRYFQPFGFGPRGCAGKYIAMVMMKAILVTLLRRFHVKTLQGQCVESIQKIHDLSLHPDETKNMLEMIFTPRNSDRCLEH
Chain of Estrogen receptor (Homo sapiens) (P03372 whole entry, looked up): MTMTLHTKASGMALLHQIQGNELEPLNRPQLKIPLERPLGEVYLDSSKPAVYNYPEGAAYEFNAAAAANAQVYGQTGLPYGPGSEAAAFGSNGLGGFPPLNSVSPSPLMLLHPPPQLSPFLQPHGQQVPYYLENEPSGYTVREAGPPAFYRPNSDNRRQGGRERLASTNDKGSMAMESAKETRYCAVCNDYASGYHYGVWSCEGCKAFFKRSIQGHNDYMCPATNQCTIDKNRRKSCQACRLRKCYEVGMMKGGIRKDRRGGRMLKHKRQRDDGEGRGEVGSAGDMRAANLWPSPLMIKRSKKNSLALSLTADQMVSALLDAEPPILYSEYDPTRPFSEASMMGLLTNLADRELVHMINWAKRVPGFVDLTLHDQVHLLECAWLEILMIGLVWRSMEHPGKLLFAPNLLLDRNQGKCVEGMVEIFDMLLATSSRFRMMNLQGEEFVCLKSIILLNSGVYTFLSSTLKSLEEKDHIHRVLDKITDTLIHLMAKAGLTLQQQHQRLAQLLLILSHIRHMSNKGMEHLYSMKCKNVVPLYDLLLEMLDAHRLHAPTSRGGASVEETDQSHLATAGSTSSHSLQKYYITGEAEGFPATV

As to `CN(C)C(=O)NC1(c2ccccc2)CCN(CC[C@@]2(c3ccc(F)c(F)c3)CN(C(=O)c3ccccc3)CCO2)CC1`, the figures for the Potency in assay [1] and in assay [2] were 31.9 µM (active) and 56.7 µM (active), respectively. Besides, the Potency result (in assay [3]; with Aromatase (Homo sapiens)) was “inactive” each time.

As for `O=C(NCCO[N+](=O)[O-])c1cccnc1`, the Potency entry (in assay [1]; in assay [2]; in assay [4]; in assay [3]; in [5]; in the assay with Aromatase (Homo sapiens)) was “inactive” throughout.

As to `CCC(C)O` (configuration not stated), the Potency result in assay [1], in assay [2], in assay [4] and in assay [5] was “inactive” in each case.

On to `O=C(Nc1ccccc1)c1ccccc1O`, for which the Potency entry (in assay [1]; in [4]; in assay [5]; with Aromatase (Homo sapiens)) was “inactive” in each case. In addition, the Potency in assay [2] is 61.1 µM (active).

For the molecule `OCc1cc(C(O)CNCCCCCCOCCCCc2ccccc2)ccc1O` (configuration not stated), the Potency in assay [1] was 7.5 µM (active) and 11.9 µM (active); in assay [2], 10.6 µM (active) and 8.41 µM (active); in assay [5], 23.7 µM (active); with Aromatase (Homo sapiens), 26.6 µM (active). The Potency entry in assay [6], in [3] and in [7] was “inactive” in each case.

For the molecule `CNCCCN1c2ccccc2CCc2ccccc21`, the Potency in assay [1] is 8.04 µM (active); in assay [2] it was 12.7 µM (active). The Potency result in assay [6], in assay [3], in [7], in assay [8], in [9] and in [5] was “inactive” each time. The Potency entry with Aromatase (Homo sapiens) was “inactive”.

Take `O=C1OC(=O)C2C3C=CC(C3)C12` (configuration not stated): the Potency result (in assay [1]; in assay [2]; in assay [4]; in [3]; in assay [5]; in the assay with Aromatase (Homo sapiens)) was “inactive” throughout.

Take `CN1CCC(=C2c3ccccc3Sc3ccccc32)CC1`: the Potency in [1] was 5.96 µM (active); in assay [2] it was 8.41 µM (active). The Potency result in assay [8] was “inactive”.

Turning to `O=P(O)(OCc1ccccc1)OCc1ccccc1`, the Potency result in assay [1], in assay [2], in assay [6], in assay [3], in [7] and in [8] was “inactive” in each case. Moreover, the Potency entry (in [9]; in assay [5]; in the assay with Aromatase (Homo sapiens)) was “inactive” each time.

`COC(C)(C)CCO`: the Potency result (in [1]; in [2]; in [4]; in assay [3]; in assay [5]; with Aromatase (Homo sapiens)) was “inactive” each time.

`CCN(CC)CCNc1ccc(CNC=O)c2sc3ccc(OC)cc3c(=O)c12`: the Potency in assay [1] is 8.63 µM (active); in assay [2], 24.3 µM (active); in assay [7] it was 4.36 µM [inconclusive] (active); in assay [8], 2.73 µM (active); in assay [5], 4.86 µM (active); with Aromatase (Homo sapiens) it was 38.6 µM (active). Further, the Potency entry in assay [3] is “inactive”.

On to `CCc1c(C(=O)NN2CCCCC2)nn(-c2ccc(Cl)cc2Cl)c1-c1ccc(Br)cc1`, for which the Potency in assay [1] is 15.4 µM (active); in assay [2], 8.63 µM (active); in [6], 13.8 µM [inconclusive] (active); in assay [8], 27.3 µM (active). Besides, the Potency result in [3], in assay [7] and in assay [5] was “inactive” in each case.

On to `CCCNCC(O)COc1ccccc1C(=O)CCc1ccccc1` (configuration not stated), for which the Potency in assay [1] was 29.8 µM (active); in [2], 23.7 µM (active). Also, the Potency entry in [3] and in assay [5] was “inactive” each time.

Turning to `COC(=O)c1ccc(I)cc1S(=O)(=O)NC(=O)Nc1nc(C)nc(OC)n1`, the Potency result (in assay [1]; in [2]; in [3]; in assay [5]; with Aromatase (Homo sapiens)) was “inactive” each time.

For `C#C[C@]1(O)CC[C@H]2[C@@H]3CCc4cc(OC5CCCC5)ccc4[C@H]3CC[C@@]21C`, the Potency in [1] is 18.8 µM (active); in [2], 16.8 µM (active). The Potency entry (in assay [3]; in assay [5]; with Aromatase (Homo sapiens)) was “inactive” in each case.

Regarding `CC(COCCO)OCCO` (configuration not stated), the Potency entry (in assay [1]; in [2]; in assay [4]; in assay [3]; in assay [5]; with Aromatase (Homo sapiens)) was “inactive” each time.

Consider `CCCCCCCC#N`, for which the Potency entry in [1], in [2], in assay [4] and in [5] was “inactive” throughout.

On to `Clc1ccc2c(c1)CCc1cccnc1C2=C1CCNCC1`, for which the Potency is 10.6 µM (active) in assay [1] and 9.44 µM (active) in assay [2]. Moreover, the Potency result in assay [6], in assay [7] and in [5] was “inactive” throughout.

As to `C=CC(=O)OCCOc1ccccc1`, the Potency entry (in assay [1]; in assay [4]; in assay [3]; in assay [5]; in the assay with Aromatase (Homo sapiens)) was “inactive” throughout. In addition, the Potency in [2] was 54.4 µM (active).

For `O=C(O)C1(C(=O)Nc2ccc(Cl)cc2Cl)CC1`, the Potency entry (in [1]; in [4]; in assay [7]; in [8]; in [5]; in the assay with Aromatase (Homo sapiens)) was “inactive” each time. The Potency in [2] is 68.6 µM (active).

On to `c1ccc(C(O[C@H]2CCCN(CCc3ccc4c(c3)OCO4)C2)c2ccccc2)cc1`, for which the Potency is 29.8 µM (active) in [1] and 26.6 µM (active) in assay [2]. Also, the Potency entry in [6], in [3], in assay [7], in [8], in [9] and in assay [5] was “inactive” each time.

As to `CNCCCCOc1ccccc1Cc1ccccc1`, the Potency in assay [1] and in assay [2] was 11.9 µM (active) in each case. The Potency entry in [3], in [7], in assay [8], in assay [9] and in assay [5] was “inactive” in each case.

Regarding `c1ccc(CNCCNCc2ccccc2)cc1`, the Potency result in assay [1], in assay [4], in assay [6], in assay [3], in [7] and in [8] was “inactive” each time. In addition, the Potency result (in [9]; in assay [5]; with Aromatase (Homo sapiens)) was “inactive” in each case.

As to `CN(C)CCN(Cc1ccc(Cl)cc1)c1ccccn1`, the results for the Potency in [1] and in assay [2] were 11.4 µM (active) and 10.1 µM (active), respectively. The Potency entry (in assay [4]; in [3]; in assay [5]; with Aromatase (Homo sapiens)) was “inactive” throughout.

As for `CC(=O)c1ccc2c(c1)N(CCCN1CCC(CCO)CC1)c1ccccc1S2`, the figures for the Potency in assay [1] and in assay [2] were 10.1 µM (active) and 11.4 µM (active), respectively. In addition, the Potency entry (in [6]; in assay [3]; in assay [7]; in assay [8]; in [9]; with Aromatase (Homo sapiens)) was “inactive” each time.

For the molecule `C[C@@H]1C[C@H]2O[C@@]3(O[C@@H]2C(C)(C)O)[C@H](O)[C@@]2(C)[C@@H]4CC[C@H]5C(C)(C)[C@@H](O[C@@H]6OC[C@@H](O)[C@H](O)[C@H]6O)CC[C@@]56C[C@@]46CC[C@]2(C)[C@@H]13`, the Potency entry in assay [1], in assay [4], in assay [6], in assay [3], in assay [7] and in [8] was “inactive” in each case. Further, the Potency result (in assay [9]; in [5]; with Aromatase (Homo sapiens)) was “inactive” in each case.
